Bioassay records from PubChem.
This excerpt belongs to a sample that is enriched for hits.
IDE exosite inh: exo-site inhibitors of human IDE, primary screen, biochemical, fluorescence anisotropy, probe displacement | actives 6.3% (n = 17,000) | z-score at 20 µM | Insulin-degrading enzyme (Homo sapiens), P14735 | purified IDE, FL-6b probe fluorescence polarization; active compounds read low;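 active = z-score of -3 or lower, meaning strong loss of probe binding signal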;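 also: His-tagged human IDE residues 42-1019 made in E. coli with 30 nM FL-6b probe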
The depositor's hits bear a star; ! = a repeat was not active.

SMILES	IDE exosite inh
COCC(=O)N1CC(=O)N2[C@H](C1)[C@@H](c1ccc(C#CC3CCCCC3)cc1)[C@@H]2CO	-11*
COc1cccc(S(=O)(=O)Nc2ccc3c(c2)C(=O)N(C)C[C@H](OC)[C@@H](C)CN(Cc2ccccc2F)[C@@H](C)CO3)c1	-0.74
COCC(=O)Nc1ccc2c(c1)C(=O)N(C)[C@@H]1CC[C@@H](CC(=O)N3CCc4ccccc4C3)O[C@@H]1CO2	-0.89
O=C(c1cccnc1)N1CCCCN2[C@H](CO)[C@@H](c3ccc(C#Cc4ccccn4)cc3)[C@@H]2C1	-2.6
Cc1cccc(-c2ccc([C@@H]3[C@@H](CO)N4CCCCN(S(=O)(=O)c5ccccc5F)C[C@H]34)cc2)c1	0.5
N#C[C@@H]1[C@@H](c2ccc(C#Cc3ccccc3F)cc2)[C@H](CO)N1C(=O)C1CCC1	1
COc1ccc2c3c([nH]c2c1)[C@@H](CO)N(CC1CC1)CC31CCN(C(=O)Nc2cccc(F)c2)CC1	-0.92
O=C(c1ccc(F)cc1)N1CCCCN2[C@@H](CO)[C@@H](c3ccc(C#CC4(O)CCCC4)cc3)[C@@H]2C1	1.8
CCC(=O)N1[C@H](CO)[C@H](c2ccc(-c3ccccc3OC)cc2)[C@@H]1CNC(C)=O	-15*
Cc1ccccc1S(=O)(=O)N1CCCCN2[C@H](C1)[C@@H](c1ccc(-c3cccnc3)cc1)[C@@H]2CO	-3*
COCC(=O)N1CCCCN2[C@@H](CO)[C@H](c3ccc(-c4ccc(F)cc4)cc3)[C@@H]2C1	2.1
O=C(C1CC1)N1CC(=O)N2[C@H](CO)[C@@H](c3ccc(Br)cc3)[C@H]2C1	0.1
COc1ccccc1-c1ccc([C@H]2[C@@H](CO)N3CCCCN(C(=O)c4cccnc4)C[C@H]23)cc1	-13*
OC[C@@H]1[C@H](c2ccc(C#CC3CCCC3)cc2)[C@H]2CN(CCC(F)(F)F)CCCCN12	2.5
C/C=C/c1ccc([C@H]2[C@@H](CO)N3C(=O)CN(C(=O)c4ccc(F)cc4)C[C@@H]23)cc1	0.17
O=S(=O)(c1ccc(F)cc1)N1CCCCN2[C@H](CO)[C@H](c3ccc(-c4cncnc4)cc3)[C@@H]2C1	-0.41
CCCNC(=O)N1CC2(C1)[C@@H](c1ccccc1)[C@H](CO)N2CC1CCOCC1	-0.035
Cc1noc(C)c1NC(=O)N[C@@H]1C=C[C@@H](CC(=O)Nc2ccc(-c3ccccc3)cc2)O[C@H]1CO	0.63
OC[C@H]1[C@H](c2ccc(C#Cc3ccccc3F)cc2)[C@H]2CN(Cc3cncnc3)CCCCN21	-5.7*
COc1ccccc1NC(=O)N1CC(=O)N2[C@H](CO)[C@@H](c3ccc(-c4ccc(F)cc4)cc3)[C@H]2C1	1.1
CC(C)C#Cc1ccc([C@H]2[C@H](CO)N3C(=O)CN(C(=O)c4ccc5c(c4)OCO5)C[C@@H]23)cc1	-1.3
O=C(c1ccc(F)cc1)N1CCCCN2[C@H](CO)[C@@H](c3ccc(/C=C/c4ccccc4)cc3)[C@H]2C1	-2.3
CCC(=O)NC[C@@H]1[C@@H](c2ccc(-c3cccc(F)c3)cc2)[C@@H](CO)N1CC1CC1	0.31
COc1ccc(-c2ccc([C@H]3[C@@H](CO)N4C(=O)CN(C(=O)C5CCOCC5)C[C@@H]34)cc2)cc1	0.45
O=C(CC1CC1)N1CC(=O)N2[C@H](CO)[C@H](c3ccc(C#Cc4ccccc4)cc3)[C@H]2C1	-16*
SMILES	IDE exosite inh
COCC(=O)N1CCC2(CC1)CN(Cc1cc(F)ccc1F)[C@@H](CO)c1c2c2ccc(OC)cc2n1C	-0.72
O=C(CC1CC1)N1CC(=O)N2[C@H](CO)[C@@H](c3ccc(/C=C/c4ccccc4)cc3)[C@H]2C1	-3.3*
COc1ccc(-c2ccc(C3[C@H]4CNC[C@@H]3N4S(=O)(=O)Cc3ccccc3)cc2)cc1 (some centres undefined)	0.067
O=C(c1ccncc1)N1CC(=O)N2[C@H](C1)[C@H](c1ccc(/C=C/c3ccccc3)cc1)[C@@H]2CO	-0.3
O=C(c1cnccn1)N1CC(=O)N2[C@H](C1)[C@H](c1ccc(-c3ccccc3)cc1)[C@@H]2CO	0.43
CCC(=O)N1CCCCN2[C@@H](CO)[C@H](c3ccc(-c4ccc(F)cc4)cc3)[C@@H]2C1	2.7
CC(C)[C@@H]1CCc2cnnn2COC[C@H](Cc2ccccc2)NC1=O	-0.78
O=S(=O)(c1ccccc1)N1[C@@H]2CNc3ccccc3[C@@H]2[C@@H]1CO	2.9
Cc1cccc(-c2ccccc2[C@H]2[C@@H](C#N)N(c3ncc(-c4ccccc4)s3)[C@@H]2CO)c1	-0.17
COc1cccc(-c2ccc(C3[C@@H]4CN(C(=O)C5CCOCC5)C[C@H]3N4)cc2)c1 (some centres undefined)	-7.1*!
COc1cccc(-c2ccc([C@@H]3[C@@H](C#N)N(C(=O)Cc4ccccc4)[C@H]3CO)cc2)c1	3
O=C(c1ccncc1)N1CC(=O)N2[C@H](CO)[C@@H](c3ccc(-c4ccccc4F)cc3)[C@H]2C1	0.35
